Reference: PubChem BioAssay AID588855 (National Center for Advancing Translational Sciences (NCATS), 2011)
Out of some 410,000 compounds screened, about 5,000 (1.2%) were called active. Not shown: some 13% with an inconclusive outcome. The call rests on the fitted dose curve; in most records, active means well fitted inhibition curve with a large enough effect; inconclusive means small, poorly fitted or top-dose-only effect; inactive means no such curve, though single readings can be large or run the other way. Only a selection was taken, and actives are over-represented in it overall.

Assay: qHTS for Inhibitors of TGF-b; further: nearly all actives have a fitted effect of over 65% in size
Conditions: HepG2 CAGA-GFP TGF-b/SMAD3 reporter, GFP fluorescence, 18 h, TGF-beta stimulated, 500 pg/mL final; series mostly up to 46.1 µM; activity, negative = inhibition: at the top concentration
Procedure, shortened: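 HEPG2 CAGA-GFP reporter cells (1000/well, DMEM with 1% FBS) received compounds, then recombinant TGF-beta at 500 pg/mL final for 18 hours at 37 degrees C. Per-cell GFP summed per well was normalised to unstimulated and stimulated DMSO controls before curve fitting.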
On the % scale 0 is the no-effect control and ±100 the full control effect; potency means the concentration at half of the fitted maximal effect.

activity, negative = inhibition, inactive:
COc1ccc(/C=C/c2noc(-c3ccccc3O)n2)cc1OC -13.3%, CCOC(=O)c1ccc(NC(=O)Cn2c(=O)n(-c3ccc(C)cc3)c(=O)c3c2cnn3C)cc1 -13.3%, Brc1cccc[n+]1Cc1cccc(C[n+]2ccccc2Br)c1 1.8%, O=C(NCCN1CCOCC1)c1ccc2c(c1)N(Cc1cccc(Cl)c1)C(=O)c1ccccc1S2(=O)=O -13.7%, O=C(COC(=O)c1ccccc1OCCOc1ccccc1)Nc1cccc(Br)c1 -6.6%, CC(=O)Nc1cnc(-c2ccc(O)cc2C)cn1 22.5%, COc1ccc(C(=O)COC(=O)c2ccc([N+](=O)[O-])s2)cc1OC -5.53%, CCc1cc2c(cc3c(=O)n(CC(=O)NCCc4ccc(OC)c(OC)c4)ncn32)s1 -9.52%, COc1ccc(S(=O)(=O)n2nc(C)c(S(=O)(=O)N3CCCCCC3)c2C)cc1 -19.1%, Cc1ccc(-c2nc(=N)sn2Cc2ccccc2)cc1 4.17%, Cc1cc(=O)oc2cc(OCC(=O)N3CCN(c4ccc(F)cc4)CC3)c(Cl)cc12 5.48%, COc1cc(Nc2nc3ccc(Cl)cc3n3cnnc23)cc(OC)c1OC 39.4%, CN(NS(=O)(=O)c1cccs1)c1ncc(C(F)(F)F)cc1Cl -13%, O=c1cc(CN2CCCCCCC2)c2c(ccc3ccccc32)o1 0.276%, CCCCNC(=O)c1ccc2c(c1)NC(=O)C(C(C)C)N2 (stereo not drawn) -9.16%, CCOc1ccc(CNC(=O)c2ccc(CS(=O)c3ccccc3)o2)cc1 (stereo not drawn) -1.57%, Cc1cc(C)cc(NC(=O)CCCc2nc(-c3ccccc3Cl)no2)c1 -1.85%, CCOc1ccc(CCNC(=O)Cn2nc(CC)n3c(cc4sc(CC)cc43)c2=O)cc1OCC -29.1%, CC(C)(C)c1ccc(C(=O)C[n+]2cccc3cc(Cl)ccc32)cc1 -12.3%, Cc1cccc(NC(=O)c2ccc3nc(C(C)C)oc3c2)c1C 7.16%, O=C(COC(=O)C1CCCO1)Nc1nc(-c2ccc(F)cc2)cs1 (stereo not drawn) -6.26%, O=C(NCCc1ccc(Cl)cc1)c1ccc2nc(CCc3ccccc3)oc2c1 9.09%, Cc1oc2ccc(O)c(CN3CCC(C)CC3)c2c1C(=O)Nc1ccccc1 17.7%, COCCNS(=O)(=O)c1cc(-c2nn3c(C)nnc3c3ccccc23)ccc1C 21.7%, COc1ccc(N2C(=O)CSC23C(=O)N(Cc2cccc(F)c2)c2ccccc23)cc1Cl (stereo not drawn) 0.856%, Cc1ccc(NC(=O)CSc2nc3ccccc3c3nc(CCn4cncc4C)nn23)cc1F 50.7%, CCOc1n[nH]c(-c2ccccc2)n1 -5.85%, CCCn1ccc2c(OCC(=O)NCc3ccc(F)cc3)cccc2c1=O -35.8%, COc1ccc(-c2nc(C)c(CCNC(=O)c3ccc(C(F)(F)F)cc3)s2)cc1OC 11.9%, Cc1ccc(C=O)c([B-](F)(F)F)c1 14.7%, C(=Nc1ccc(/C=C/c2ccnc3ccccc23)cc1)c1cc2c3c(c1)CCCN3CCC2 2.32%, O=C(Nc1cc(C(F)(F)F)ccc1Cl)c1ccc2c(c1)CCN2S(=O)(=O)c1ccccc1 -3.22%, COc1ccccc1-c1cc(C(F)(F)F)nc(S(=O)(=O)CCCC(=O)Nc2cc(C)ccc2O)n1 0.998%, O=C(Cn1nc(Cc2cccnc2)c2ccccc2c1=O)NCC1COc2ccccc2O1 (stereo not drawn) 6.14%, COc1ccc(OC)c(-n2nnc3c(sc4nc(C)c(Br)c(C)c43)c2=O)c1 1.82%, Cc1ccc(-n2ncc3c(NCCCn4ccnc4)ncnc32)cc1Cl -20.8%, NC(=O)CSc1oc(-c2cccs2)nc1S(=O)(=O)c1ccccc1 4.8%, COc1cc(OC)cc(-c2nc3nc(C)c(CCC(=O)Nc4ccccc4)c(C)n3n2)c1 -0.887%, CC(C)CC(=O)Nc1nnc(S(=O)(=O)N(C)c2ccc(Cl)cc2)s1 -2.24%, O=C(CSc1c2c(nc3ccc(Cl)cc13)CCCC2)NCc1ccco1 -0.373%, O=c1[nH]c2cc(Br)ccc2n2cccc12 3.58%, CCOC(=O)c1c(NC(=O)c2ccc(S(=O)(=O)N(CC)CC)cc2)sc2c1CCCCC2 -9.19%, OC(CBr)CN1CCCCC1 (stereo not drawn) 0.422%, Cc1ccc(-n2ncc(C(=O)NC3CC3)c2C2CCN(C(=O)OC(C)(C)C)CC2)c(C)c1 3.65%, Cc1ccc(-n2c(SCC(=O)c3ccccc3)nc3c([nH]c4ccccc43)c2=O)cc1 7.46%, CCCN(CCC)C(=O)Cn1c(=O)n(-c2ccc(Cl)cc2)c(=O)c2c3c(sc21)CCCCC3 0.91%, COc1ccc(NC(=O)N(C)C[C@H]2Oc3ccc(NC(=O)C4CC4)cc3C(=O)N([C@H](C)CO)C[C@@H]2C)cc1 -0.985%, COc1ccccc1CNC(=O)C(=O)NCC(c1cccs1)S(=O)(=O)c1cccs1 (stereo not drawn) 2.99%, CC(=O)Nc1ccc2nc(SCCOc3cc(C)cc(C)c3)sc2c1 -6.33%, Cc1ccc(S(=O)(=O)CCC(=O)OCC(=O)N(C)Cc2ccccc2)cc1 -19%, CCC(=O)N1c2ccccc2CC1C(=O)N1CCN(c2ccccc2F)CC1 (stereo not drawn) -0.708%, O=S(=O)(c1ccc(C2CCCCC2)cc1)N1CCN(c2ccc(Cl)c(Cl)c2)CC1 4.43%

Potency, active:
c1ccc(C2CNCc3c2ccc2ccccc32)cc1 (stereo not drawn) 12.6 µM, CCOc1ccc(CCN2C(=S)N([C@@H](CC(C)C)CN3CCC[C@@H]3CN3C(=S)NC[C@@H]3Cc3ccc(O)cc3)C[C@@H]2Cc2ccc(O)cc2)cc1 11.2 µM, O=C(CCl)Nc1ccc(Sc2ccc(NC(=O)CCl)cc2)cc1 10 µM, Cc1nn(-c2ccccc2)c(C)c1/C=N/NC(=O)CSc1nc2ccccc2c(=O)n1-c1ccccc1 3.98 µM, CC(C)Cn1c(N)c(C(=O)NCc2cccs2)c2nc3ccccc3nc21 15.8 µM, NC(c1ccccc1)c1csc(NC(=O)Nc2cccc(C(F)(F)F)c2)n1 (stereo not drawn) 12.6 µM, CCOC(=O)c1c(C)oc2ccc(N(C(=O)c3ccncc3)S(=O)(=O)c3ccc(CC)cc3)cc12 12.6 µM, C/C(=N\Nc1ccc(Cl)nn1)c1ccccc1O 1.26 µM, S=C(NCC1COc2ccccc2O1)Nc1ccc(Br)cc1 (stereo not drawn) 22.4 µM, Oc1ccc(CNc2ccccc2O)cc1 12.6 µM, CCOC(=O)c1c(C)[nH]c2c1-c1ccccc1C(=O)C2=O 1.26 µM
